Among all 2,400 compounds or so, about 750 (31%) were called active. This is one part of the list. Values without a mark were called inactive.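 How the source made its calls: active means median signal gain over dofetilide-blocked control wells reaching their mean plus 3 SD, so readout 1 at least 0; inactive means the rest.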
The compounds below were run against Voltage-gated inwardly rectifying potassium channel KCNH2 (Homo sapiens) (UniProt Q12809) (assay: hERG protection against dofetilide inhibition, confirmation, cell-based, thallium flux, duplicate retest, dofetilide IC70 (AID 1835)). Conditions: hERG cell line, FluxOR thallium flux, dofetilide-blocked; at 10 µM; stronger effect = higher value.
Chain of Voltage-gated inwardly rectifying potassium channel KCNH2 (Homo sapiens) (Q12809 whole entry, looked up): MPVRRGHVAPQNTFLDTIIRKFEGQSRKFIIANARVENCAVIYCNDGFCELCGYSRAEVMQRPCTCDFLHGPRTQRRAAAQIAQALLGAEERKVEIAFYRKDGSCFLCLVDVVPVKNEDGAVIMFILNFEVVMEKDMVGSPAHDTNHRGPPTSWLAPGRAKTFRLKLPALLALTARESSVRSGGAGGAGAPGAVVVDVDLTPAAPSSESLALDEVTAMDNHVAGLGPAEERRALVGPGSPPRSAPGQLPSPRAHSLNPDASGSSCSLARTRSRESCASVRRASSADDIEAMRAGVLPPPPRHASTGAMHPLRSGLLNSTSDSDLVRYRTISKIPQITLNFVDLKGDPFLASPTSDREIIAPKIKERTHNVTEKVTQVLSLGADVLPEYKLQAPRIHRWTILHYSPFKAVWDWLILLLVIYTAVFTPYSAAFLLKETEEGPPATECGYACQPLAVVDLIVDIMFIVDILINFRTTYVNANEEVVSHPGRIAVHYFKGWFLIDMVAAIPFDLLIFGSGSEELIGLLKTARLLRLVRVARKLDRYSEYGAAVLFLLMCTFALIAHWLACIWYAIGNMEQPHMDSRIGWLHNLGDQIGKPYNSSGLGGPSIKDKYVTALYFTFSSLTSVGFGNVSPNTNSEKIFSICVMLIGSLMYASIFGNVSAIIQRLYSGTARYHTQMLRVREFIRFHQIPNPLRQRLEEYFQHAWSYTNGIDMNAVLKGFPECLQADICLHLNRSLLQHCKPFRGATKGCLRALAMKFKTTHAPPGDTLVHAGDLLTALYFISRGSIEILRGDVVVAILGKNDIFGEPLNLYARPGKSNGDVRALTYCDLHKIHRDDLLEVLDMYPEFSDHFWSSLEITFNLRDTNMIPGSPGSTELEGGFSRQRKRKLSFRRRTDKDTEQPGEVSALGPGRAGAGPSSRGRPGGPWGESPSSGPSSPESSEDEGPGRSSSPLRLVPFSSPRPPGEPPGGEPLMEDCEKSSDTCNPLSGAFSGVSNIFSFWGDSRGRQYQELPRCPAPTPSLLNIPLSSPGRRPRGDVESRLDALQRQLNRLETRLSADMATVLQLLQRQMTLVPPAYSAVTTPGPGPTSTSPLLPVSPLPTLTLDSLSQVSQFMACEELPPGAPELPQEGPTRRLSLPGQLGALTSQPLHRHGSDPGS
In the case of O=[N+]([O-])c1cccc(/C=N/N=C\c2ccccc2)c1, the activity increase over dofetilide control, less the hit threshold was -20%. COc1cccc(/C=N/n2c(SC)nnc2-c2ccccc2)c1O showed an activity increase over dofetilide control, less the hit threshold of -2%. COc1ccc(C)cc1S(=O)(=O)NC1CCCCC1 showed an activity increase over dofetilide control, less the hit threshold of -5%. In the case of COc1cccc([C@@H]2Oc3ccc(OC)cc3C(=O)[C@H]2OC(=O)NCc2ccc3c(c2)OCO3)c1, the activity increase over dofetilide control, less the hit threshold was 5% (active). CCOCCOCN(C#N)c1nc(OC)nc(N(C)C)n1 gave an activity increase over dofetilide control, less the hit threshold of -22%. CC(C)OC(=O)c1c(NS(=O)(=O)c2ccccc2)sc2c1CCCC2 was tested, and the activity increase over dofetilide control, less the hit threshold was 37% (active). For Cc1ccc(-c2nc(N)s[n+]2-c2ccccc2)cc1, the activity increase over dofetilide control, less the hit threshold was 17% (active). In the case of COc1ccccc1C(=O)NNC(=O)C(=O)Nc1cccc(Cl)c1C, the activity increase over dofetilide control, less the hit threshold was 100% (active). With CCc1nnc(NC(=O)CSc2nc(-c3ccccc3)cc(-c3ccc(OC)cc3)c2C#N)s1 the activity increase over dofetilide control, less the hit threshold was 11% (active). For COC(=O)c1c(NC(=O)C(C)(C)C)csc1C, the activity increase over dofetilide control, less the hit threshold was -11%. Work on CCc1c(C)nc(SC)n(CC#N)c1=O yielded an activity increase over dofetilide control, less the hit threshold of -2%. Compound Nn1c(SCC(=O)Nc2ccc(OC(F)F)cc2)nnc1-c1ccco1 has an activity increase over dofetilide control, less the hit threshold of -12%. Work on CNC(=O)c1cc(C(=O)c2ccc(F)cc2C(F)(F)F)c[nH]1 yielded an activity increase over dofetilide control, less the hit threshold of -7%. In the case of COc1ccccc1C(=O)NNC(=S)NC(=O)c1sc2ccccc2c1Cl, the activity increase over dofetilide control, less the hit threshold was 43% (active). Compound C=CCN(c1ccc(C(=O)NC(C)C)cc1)S(C)(=O)=O has an activity increase over dofetilide control, less the hit threshold of -10%. With CCCCCN(C(=O)CCC(=O)OC(C)C(=O)c1ccccc1)c1c(N)n(CCCC)c(=O)[nH]c1=O (stereo unspecified) the activity increase over dofetilide control, less the hit threshold was -16%. Work on N=c1sccn1CC(=O)Nc1ccccc1Cc1ccccc1 yielded an activity increase over dofetilide control, less the hit threshold of -7%. In the case of Cc1ccc2oc3c(c(=O)c2c1)C(c1cccs1)N(CCCN(C)C)C3=O (stereo unspecified), the activity increase over dofetilide control, less the hit threshold was 11% (active). Work on CCOC(=O)C1=C(N)Oc2cc(O)ccc2C1c1cccnc1 (stereo unspecified) yielded an activity increase over dofetilide control, less the hit threshold of -12%. CC1(OC(=O)c2ccc(Cl)nc2)C(=O)C=C2C=C(c3ccc(C#N)cc3)OC=C2C1=O (stereo unspecified) gave an activity increase over dofetilide control, less the hit threshold of -3%. With Cc1ccc(-c2csc(=S)[nH]2)cc1 the activity increase over dofetilide control, less the hit threshold was 95% (active). Cc1[nH]c(=S)c(C#N)c(C)c1Cc1ccc(Cl)cc1Cl was tested, and the activity increase over dofetilide control, less the hit threshold was -12%. With O=c1c2cc(Br)ccc2nc(-c2cccc(Cl)c2)n1O the activity increase over dofetilide control, less the hit threshold was 102% (active). COc1ccc(CS(=O)(=O)CC2(O)CCN(C(=O)c3cccc(C(F)(F)F)c3)CC2)cc1 gave an activity increase over dofetilide control, less the hit threshold of -27%. Work on Cn1cc([N+](=O)[O-])c(C(=O)NCc2cc3cc(Cl)ccc3[nH]2)n1 yielded an activity increase over dofetilide control, less the hit threshold of -12%. Compound CCN1CCN(CCNC(=O)CCCn2nc(C)c3c(C)n(-c4ccc(C)cc4)nc3c2=O)CC1 has an activity increase over dofetilide control, less the hit threshold of -8%. Compound CCC(=O)c1cc2c(C)cc(=O)oc2c(C)c1O has an activity increase over dofetilide control, less the hit threshold of -13%. Compound Cc1cnc(NC(=O)CN2CCN(c3ccccc3F)CC2)s1 has an activity increase over dofetilide control, less the hit threshold of -5%. Compound Cc1ccc(-c2noc(CCC(=O)NC3CCCC3)n2)cc1 has an activity increase over dofetilide control, less the hit threshold of -7%. For Cc1cc(-c2csc3nc[nH]c(=S)c23)cc(C)c1C, the activity increase over dofetilide control, less the hit threshold was 14% (active). Work on C[n+]1ccccc1COc1ccc(C(C)(C)C)cc1 yielded an activity increase over dofetilide control, less the hit threshold of -15%. In the case of COc1ccc(-c2nn(-c3ccccc3)cc2C(=O)Nc2cccc(C(=O)O)c2)cc1[N+](=O)[O-], the activity increase over dofetilide control, less the hit threshold was -27%. In the case of O=C(Nc1cccc(Br)c1)C1CCCC1, the activity increase over dofetilide control, less the hit threshold was -11%. Work on C/C(=N/NC(=O)c1ccncc1)c1ccc2c(c1)OCO2 yielded an activity increase over dofetilide control, less the hit threshold of -9%. With COc1ccccc1NC(=O)C1CCCN1C(=O)NCc1ccccc1 (stereo unspecified) the activity increase over dofetilide control, less the hit threshold was -21%. Work on C=CCn1c(SCC(=O)Nc2cccc(C)c2)nnc1-c1cnccn1 yielded an activity increase over dofetilide control, less the hit threshold of -18%. Cc1ccc(S(=O)(=O)Nc2c(C)[nH]c(=O)[nH]c2=O)cc1C was tested, and the activity increase over dofetilide control, less the hit threshold was -13%. Work on O=C1C=C(c2ccccc2)OC(=O)C1C(=O)c1ccccc1 (stereo unspecified) yielded an activity increase over dofetilide control, less the hit threshold of -4%. With CC(C)(C)c1cc(C(=O)NNC(=O)c2ccc(Cl)cc2)no1 the activity increase over dofetilide control, less the hit threshold was 29% (active). With CC1CCc2c(sc(NS(=O)(=O)c3ccccc3)c2C(=O)OC(C)C)C1 (stereo unspecified) the activity increase over dofetilide control, less the hit threshold was 7% (active). For Cc1cccc(N2CCN(C(=O)Cc3c(C(=O)O)[nH]c4ccc(Cl)cc34)CC2)c1C, the activity increase over dofetilide control, less the hit threshold was -14%. Compound O=C(O)c1ccc(N=NNc2cccc([N+](=O)[O-])c2)cc1 has an activity increase over dofetilide control, less the hit threshold of -2%. For O=c1c2ccccc2nc(-c2ccc(Cl)c(Cl)c2)n1O, the activity increase over dofetilide control, less the hit threshold was 36% (active). Cc1cc(NC(=O)/C(C#N)=C/c2ccco2)n(-c2ccccc2)n1 showed an activity increase over dofetilide control, less the hit threshold of -12%. In the case of COC(=O)c1ccc(NN=Nc2ccc(C)cc2)cc1, the activity increase over dofetilide control, less the hit threshold was -6%. C=CCn1c(SCC(=O)NCC2CCCO2)nnc1-c1ccccc1 (stereo unspecified) gave an activity increase over dofetilide control, less the hit threshold of -1%. N#Cc1ccc(-c2nc3cc(Cl)ccc3c(=O)n2O)cc1 was tested, and the activity increase over dofetilide control, less the hit threshold was -4%. In the case of COC(=O)c1c(NS(=O)(=O)c2ccc3ccccc3c2)sc2c1CCCC2, the activity increase over dofetilide control, less the hit threshold was 29% (active). Compound COC(=O)Cn1c(=O)c(=O)n(CC(=O)OC)c2ccccc21 has an activity increase over dofetilide control, less the hit threshold of -15%. With COCCn1c(=S)[nH]c2sc3c(c2c1=O)CCCC3 the activity increase over dofetilide control, less the hit threshold was 28% (active). In the case of CC(C)[C@H](NC(=O)OC(C)(C)C)C(=O)NCC1CCC(C(=O)N[C@@H](Cc2ccccc2)C(=O)O)CC1 (stereo partly specified), the activity increase over dofetilide control, less the hit threshold was -5%. With CCC(Cc1ccccc1)n1c(=S)[nH]c2ccccc2c1=O (stereo unspecified) the activity increase over dofetilide control, less the hit threshold was 4% (active). For Cn1c(CNC(=O)c2ccccc2F)nnc1SCc1nc2ccccc2c(=O)[nH]1, the activity increase over dofetilide control, less the hit threshold was -9%. In the case of CC(NC(=O)C1CCN(S(=O)(=O)c2cccc3cccnc23)CC1)c1ccccc1 (stereo unspecified), the activity increase over dofetilide control, less the hit threshold was -15%. O=C1NC(=S)/C(=C\c2ccc(-c3ccccc3Cl)o2)S1 showed an activity increase over dofetilide control, less the hit threshold of -23%. With COc1ccc(C(C(=O)NC(C)(C)C)N(C(=O)CCC(=O)Nc2cc(C)on2)c2cccc(F)c2)cc1 (stereo unspecified) the activity increase over dofetilide control, less the hit threshold was -6%. In the case of CCc1ccc2nc(NC(=O)c3cc(C)on3)sc2c1, the activity increase over dofetilide control, less the hit threshold was 10% (active). With O=C(Nc1cccn(Cc2c(Cl)cccc2Cl)c1=O)c1ccccc1Cl the activity increase over dofetilide control, less the hit threshold was -21%. For Cc1cccc(/C=N/NC(=O)c2cc(Br)ccc2O)n1, the activity increase over dofetilide control, less the hit threshold was 0%. O=C(O)c1ccccc1P(=O)(c1ccccc1)c1ccccc1 was tested, and the activity increase over dofetilide control, less the hit threshold was -20%. CCOc1cc(N2CCOCC2)c(OCC)cc1NC(=O)Cn1nc(C)c([N+](=O)[O-])c1C was tested, and the activity increase over dofetilide control, less the hit threshold was 16% (active). For O=C(NC(=S)Nc1nc2c(s1)CCCC2)c1ccc(C(=O)c2ccccc2)cc1, the activity increase over dofetilide control, less the hit threshold was -3%. O=C(CN1C(=O)COc2ccccc21)NCCCN1CCOCC1 gave an activity increase over dofetilide control, less the hit threshold of -2%. COc1ccccc1NC1=C(NC(C)=O)C(=O)c2ccccc2C1=O was tested, and the activity increase over dofetilide control, less the hit threshold was -7%. In the case of CCNC(=S)Nc1nc2c(cc1C(=O)OCC)CCCC2, the activity increase over dofetilide control, less the hit threshold was 2% (active). CCOc1c(OC)ccc2c3c(c(=O)oc12)CCCC3 was tested, and the activity increase over dofetilide control, less the hit threshold was -20%. With Cc1ccc(-c2c(=O)n(O)c3ccccc3[n+]2[O-])cc1 the activity increase over dofetilide control, less the hit threshold was 52% (active). COC(=O)c1ccc(Oc2ccc(S(=O)(=O)N3CCCCC3)cc2N)cc1 gave an activity increase over dofetilide control, less the hit threshold of -12%. In the case of O=C(NC(=S)Nc1ccccc1)c1ccc(Br)o1, the activity increase over dofetilide control, less the hit threshold was 5% (active). With CN(C)/C=C1/C(=O)N(c2ccc([N+](=O)[O-])cc2)N=C1c1ccccc1 the activity increase over dofetilide control, less the hit threshold was 2% (active). For Clc1cccc(OCCCN2CCCC2)c1Cl, the activity increase over dofetilide control, less the hit threshold was 2% (active). Compound Cc1cc(C)cc(N(C(=O)c2cc3ccccc3oc2=O)C2C=CS(=O)(=O)C2)c1 (stereo unspecified) has an activity increase over dofetilide control, less the hit threshold of -13%. CC(/C=C1\SC(=S)N(c2ccc(C(=O)O)cc2)C1=O)=C\c1ccccc1 gave an activity increase over dofetilide control, less the hit threshold of -15%. Cc1ccc(NC(=O)c2ccc(CNS(=O)(=O)c3cccc(C(F)(F)F)c3)cc2)cc1 gave an activity increase over dofetilide control, less the hit threshold of -1%. Cc1cc(NC(=O)CCCn2cnc([N+](=O)[O-])n2)no1 showed an activity increase over dofetilide control, less the hit threshold of -9%. For CN(c1ccccc1)S(=O)(=O)c1ccc(Cl)c(C(=O)Nc2nn[nH]n2)c1, the activity increase over dofetilide control, less the hit threshold was -4%. CC(C)CN1C(=O)/C(=C/c2cccs2)NC1=S was tested, and the activity increase over dofetilide control, less the hit threshold was 85% (active). CC(C)C(=O)N(c1ccc(F)cc1)C1C=CS(=O)(=O)C1 (stereo unspecified) showed an activity increase over dofetilide control, less the hit threshold of -20%. Work on Cc1cc(C)c(Cn2c3ccccc3c3cnn(CC(=O)NCc4ccccn4)c(=O)c32)c(C)c1 yielded an activity increase over dofetilide control, less the hit threshold of -4%. O=C(NC(=S)Nc1nc(-c2cccc([N+](=O)[O-])c2)cs1)c1ccccc1Cl was tested, and the activity increase over dofetilide control, less the hit threshold was -1%. In the case of Cc1nc2n(n1)CC(O)CS2 (stereo unspecified), the activity increase over dofetilide control, less the hit threshold was -14%. For Cc1ccc(-c2nc3ccc(Cl)cc3c(=O)n2O)cc1, the activity increase over dofetilide control, less the hit threshold was 78% (active). CCOc1ccccc1NC(=O)C(=O)CC(=O)c1cccc(OC)c1 was tested, and the activity increase over dofetilide control, less the hit threshold was 7% (active). In the case of COc1cc(C2c3c(n[nH]c3C)C(=O)N2c2ccc(C)cc2)ccc1O (stereo unspecified), the activity increase over dofetilide control, less the hit threshold was -15%. In the case of O=C(Cn1cnc2ccccc21)c1ccccc1, the activity increase over dofetilide control, less the hit threshold was -5%. With O=C(O)Cc1cc(I)c(Oc2ccc(O)c(I)c2)c(I)c1 the activity increase over dofetilide control, less the hit threshold was 18% (active). With Cn1c(=O)[nH]c(=O)c2c1nc(CN1CCN(c3ccccc3F)CC1)n2CCCc1ccccc1 the activity increase over dofetilide control, less the hit threshold was -7%. In the case of CCOC(=O)C1=C(c2ccccc2)NC(=O)NC1c1ccc(O)c(Cl)c1 (stereo unspecified), the activity increase over dofetilide control, less the hit threshold was 5% (active). S=C(NCc1ccccc1)NCc1ccccc1Cl showed an activity increase over dofetilide control, less the hit threshold of -9%. Nc1cccc(Oc2cnccn2)c1 gave an activity increase over dofetilide control, less the hit threshold of -5%. For O=c1c2cccnc2[nH]c(=S)n1CCC1=CCCCC1, the activity increase over dofetilide control, less the hit threshold was -3%. For CCOC(=O)Cc1csc(NC(=S)NC(=O)c2ccccc2Br)n1, the activity increase over dofetilide control, less the hit threshold was 22% (active). With Cn1c(=O)c2c(nc(Cl)n2CC(=O)N2CCCCC2)n(C)c1=O the activity increase over dofetilide control, less the hit threshold was -11%. For Cc1ccc(N=Cc2cc(Br)cc(Cl)c2O)cc1, the activity increase over dofetilide control, less the hit threshold was -10%. O=[N+]([O-])c1ccc(O)c2ncccc12 gave an activity increase over dofetilide control, less the hit threshold of -8%. With CCCCN(C(=O)CC1CCCC1)c1c(N)n(CC(C)C)c(=O)[nH]c1=O the activity increase over dofetilide control, less the hit threshold was -4%.
